# Compound activity: PubChem BioAssay, National Center for Advancing Translational Sciences (NCATS)
# Shown are actives, neighbours in structure and some others; about 7.5% of the full set was active somewhere.
# ELG1 genotoxic: qHTS screen for small molecules that induce genotoxicity in human embryonic kidney (HEK293T) cells expressing luciferase-tagged ELG1; HEK293T ELG1-luciferase reporter, luminescence, 16 h; Potency, µM (highest dose often 46 µM), without a hit: at the top dose activity change, positive = activation, most hits filed as activators; 330,000 compounds, 1.3% hits; further: % of control where 0% means no effect; nearly all actives have a fitted effect of over 60% in size
#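 16 hr compound incubation (37 °C, 5% CO2) of HEK293T cells carrying luciferase-tagged ELG1; luciferase then measured by ONE-Glo luminescence after 30 min at RT.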
# KinaseGlo FLuc: Counterscreen for Luciferase (Kinase-Glo TM) Inhibition; Kinase-Glo luciferase, ATP luminescence, 8 min; Potency, µM (series often up to 38.3 µM), without a hit: at the highest dose activity change, negative = inhibition, actives largely listed as inhibitors; Luciferin 4-monooxygenase (Photuris pensylvanica), Q27757; 200,000 compounds, 0.28% hits; further: on the % scale 0 is the no-effect control and ±100 the full control effect; nearly all actives have a fitted effect of over 60% in size
#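 Light output from Kinase-Glo luciferase with luciferin and 10 uM ATP in 50 mM imidazole pH 7.2, KCl, MgCl2, Tween 20, BSA; compound pin-delivered, 8-min ambient incubation, then luminescence read.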
# NPC1 promoter act: qHTS Assay for NPC1 Promoter Activators; Potency, µM (doses to about 9.22 µM), for inactives: at the top dose activation, hits mostly activators; Huh7 NPC1 promoter luciferase reporter, 24 h; 320,000 compounds, 2.4% hits; further: % of control where 0% means no effect; nearly all actives have a fitted effect of over 60% in size
#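 Huh7 reporter cells (NPC1 promoter driving luciferase) are dosed with compound for 24 h at 37 °C, 5% CO2; luciferase detection reagent is then added and luminescence measured after 10 min at ambient temperature.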
# Rab9 promoter act: qHTS Assay for Rab9 Promoter Activators; Huh7 Rab9 promoter-luciferase reporter, luminescence, 24 h; Potency, µM (doses to about 9.22 µM), inactives show at the top dose activation, negative = inhibition, actives largely listed as activators; 320,000 compounds, 2.8% hits; further: % of control where 0% means no effect; nearly all actives have a fitted effect of over 60% in size
#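 Cells were plated at 1500 per well in reduced-serum medium with 10% FBS and left 2 h. Compound in DMSO was then added for 24 h at 37 °C. Reporter signal was read by luminescence after 10 min with luciferase detection reagent.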
# FLuc modulator: qHTS profiling assay for firefly luciferase inhibitor/activator using purifed enzyme and Km concentrations of substrates (counterscreen for miR-21 project); purified FLuc, Km substrates, luminescence inhibition; Potency, µM (highest dose often 57.5 µM), for inactives: top-dose activity change, negative = inhibition, usual class: inhibitors; 360,000 compounds, 6.9% hits;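 further: plate controls were vehicle for no effect and reference inhibitor for full effect; nearly all actives have a fitted effect of over 55% in size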
# Target sequence (P08659 whole entry, looked up): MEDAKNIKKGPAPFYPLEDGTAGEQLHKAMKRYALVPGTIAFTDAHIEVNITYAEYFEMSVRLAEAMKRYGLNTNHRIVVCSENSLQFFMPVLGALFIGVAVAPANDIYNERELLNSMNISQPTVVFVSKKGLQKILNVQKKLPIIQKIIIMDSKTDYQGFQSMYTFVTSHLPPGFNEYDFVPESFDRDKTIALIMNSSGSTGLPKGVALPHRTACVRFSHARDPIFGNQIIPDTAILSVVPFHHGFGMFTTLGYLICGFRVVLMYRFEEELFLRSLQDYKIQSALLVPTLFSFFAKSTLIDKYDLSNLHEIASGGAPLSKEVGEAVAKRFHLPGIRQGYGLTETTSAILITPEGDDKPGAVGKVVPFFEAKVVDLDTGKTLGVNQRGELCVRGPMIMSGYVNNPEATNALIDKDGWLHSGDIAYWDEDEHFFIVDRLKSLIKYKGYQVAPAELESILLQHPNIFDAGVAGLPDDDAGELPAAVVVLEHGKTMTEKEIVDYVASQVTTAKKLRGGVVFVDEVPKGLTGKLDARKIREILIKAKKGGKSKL
#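 Purified P. pyralis luciferase, 10 nM final, with Km-level 10 uM D-luciferin and 10 uM ATP in 50 mM Tris acetate pH 7.5, 10 mM Mg acetate, 0.01% Tween-20, 0.05% BSA; 6-point qHTS titration about 60 µM downward; luminescence read.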
# SMN2 splice up: qHTS Assay for Enhancers of SMN2 Splice Variant Expression | HEK293 SMN2-luciferase splicing reporter, luminescence, 30-36 h | Potency, µM (doses to about 46.1 µM), without a hit: top-dose activity change, positive = activation, hits mostly activators | 210,000 compounds, 2.8% hits; further: % of control where 0% means no effect; nearly all actives have a fitted effect of over 55% in size
#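 qHTS luciferase splicing reporter: luminescence rises when SMN2 exon 7 is included in transfected HEK293 cells. Compound exposure lasted 30-36 h at 37C, with 4.5 mM final sodium butyrate as control, followed by a ONE-Glo read.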
# The depositor's hits bear a star; ? = inconclusive; / = no result shown; [ ] = another dose, or the depositor's remark. The call rests on the fitted dose curve; in most records, active means well fitted curve in the direction sought with a large enough effect; inconclusive means small, poorly fitted or top-dose-only effect, or another doubt; inactive means no such curve, though single readings can be large; an effect the other way counts as inactive or inconclusive. Potency means the concentration at half of the fitted maximal effect.
SMILES,ELG1 genotoxic,KinaseGlo FLuc,NPC1 promoter act,Rab9 promoter act,FLuc modulator,SMN2 splice up
CCOn1c(=O)c(-c2cc3ccccc3o2)[n+]([O-])c2ccccc21,?,-1.0%,3.55µM*,2.82µM*,?,15.8µM*
CC(C)(C)C(=O)OCc1cn(-c2ccccc2)nn1,13.8%,-1.4%,?,13.1%,?,7.5%
Cc1nc2c3ccccc3nc(NNC(=O)CCC(=O)NCCN3CCN(c4ccccc4)CC3)n2n1,0.0%,/,-1.2%,4.9%,6.3%,/
Cc1ccc(C)c(NC(c2ccccc2)c2nnc(-c3ccccc3F)o2)c1 (configuration not stated),/,/,/,/,15.1µM*,23.1%
COC(=O)c1cn(NC(=O)C2CCCCC2)c(=O)c2ccccc12,-5.8%,7.2%,2.4%,6.31µM*,2.9%,-2.2%
Cc1cc(=O)oc2cc(NC(=S)NNC(=O)c3c(Cl)cnn3C)ccc12,?,/,0.447µM*,0.891µM*,1.51µM*,/
c1ccc2c(c1)oc1c(Nc3ccc(CN4CCOCC4)cc3)ncnc12,2.06µM*,1.4%,2.24µM*,?,8.49µM*,-91.6%
COc1cccc(CSc2nc3n(n2)C(CC(C)C)C(C(=O)Nc2ccccc2C)=C(C)N3)c1 (configuration not stated),/,/,/,/,1.2%,/
CCNC(=S)NNC(=O)c1cc(-c2ccc(OCC)cc2)nc2ccccc12,-7.4%,1µM*,?,?,0.0239µM*,-14.5%
CCN(Cc1ccccc1)c1ccc(N=Nc2nn(C)c(C)c2[N+](=O)[O-])cc1,10.8%,-7.6%,19.5%,25.2%,15.1µM*,?
COc1ccc(C2=NN(C(C#N)c3ccc(OC)cc3)C(c3ccccc3)C2)cc1 (configuration not stated),?,-3.1%,?,?,23.9µM*,?
COc1ccc(-n2nc3ccc(NS(C)(=O)=O)cc3n2)cc1Cl,16.4µM*,-0.4%,?,25.5%,3.38µM*,25.4%
CCCn1c(C)cc(C(=O)CSc2nc3nc(C)cc(C)n3n2)c1C,-0.4%,-2.1%,-1.1%,-0.4%,21.3µM*,-18.3%
COc1ccc(Cn2c(SCc3ccc(C(=O)NCCc4ccccc4)cc3)nc3cccnc32)cc1,/,/,/,/,-16.4%,-8.2%
Cc1cc(/C=C2\SC(N)=NC2=O)c(C)n1-c1ccc(F)cc1,10.4%,-0.4%,19.3%,19.5%,0.849µM*,/
CCCc1cc(=O)oc2cc(C)cc(OCC(=O)Nc3cccnc3)c12,-6.5%,/,-2.6%,-6.8%,-2.3%,/
S=c1[nH]nc(CSCCOc2ccc(Cl)cc2Cl)o1,4.8%,/,14.1%,2.2%,21.3µM*,/
CC1=C(C(=O)Nc2ccccc2C)C(c2cccnc2)n2nc(SCc3ccccc3F)nc2N1 (configuration not stated),/,/,/,/,0.2%,5.1%
Cc1ccc(S(=O)(=O)N/N=c2\sc3ccccc3n2C)cc1,-2.0%,0.3%,-0.7%,-2.5%,1.7%,21.3%
CC(=O)Nc1ccc(N=Nc2ccc(O)cc2)cc1,?,-4.4%,?,3.55µM*,10.7µM*,-0.9%[1.84 µM]
Cc1cccc(NC(=O)c2c(NC(=O)c3ccco3)sc3c2CCC(C(C)(C)C)C3)c1 (configuration not stated),/,/,/,/,4.1%,3.3%
O=C1/C(=C/c2ccc(N3CCCC3)cc2)NC(=S)N1C1CC1,-2.5%,-5.9%,4.3%,?,12µM*,-11.7%
O=C(Nc1cc(Cl)ccc1Cl)c1ccco1,2.6%,/,-1.6%,2.5%,-1.2%,/
N=c1c(C(=O)NCC2CCCO2)cc2c(=O)n3ccccc3nc2n1CCCO (configuration not stated),/,/,/,/,6.2%,-15.5%
Cc1cc(C(=O)N/N=C/c2c(C)[nH]c3ccccc23)n[nH]1,-2.1%,/,2.1%,-3.6%,?,/
SMILES,ELG1 genotoxic,KinaseGlo FLuc,NPC1 promoter act,Rab9 promoter act,FLuc modulator,SMN2 splice up
Oc1cccc(Nc2ncnc3c2oc2ccccc23)c1,13µM*,/,3.55µM*,?,8.49µM*,/
O=C(CN1CCCCC1)N/N=C/c1ccc(Cl)cc1,2.6%,/,-1.4%,6.7%,-12.7%,/
COc1ccc(CN(C)C(=O)C2CCN(S(=O)(=O)c3cccs3)CC2)cc1F,-5.1%,/,-0.5%,-3.1%,/,/
COc1ccc2oc(C(=O)OCC(=O)NC3CC3)c(C)c2c1,19.1%,/,18.3%,13.5%,?,/
CS/C(Nc1cc(Cl)ccc1Cl)=C(/C#N)C(=O)c1ccco1,20.6µM*,/,?,?,2.13µM*,/
Clc1ccc(-c2noc(/C=C/c3ccccc3)n2)cc1,?,/,27.0%,24.0%,?,/
O=C(O)c1cccc2c(/C=N/Nc3ccccn3)c[nH]c12,8.3%,/,?,2.82µM*,8.49µM*,/
O=C(Nc1nnc(SCC(=O)N2CCCc3ccccc32)s1)c1ccc2ccccc2c1,?,0.0%,?,2.82µM*,1.2µM*,11.2µM*
Cc1nc(C)c(C(=O)Nc2ccc(Oc3ccccc3)cc2)o1,-0.5%,-2.2%,-4.7%,-9.2%,23.9µM*,-95.5%
CCOC(=O)CSc1nc2sc3c(c2c(=O)n1Cc1ccccc1)CCC(C(C)(C)C)C3 (configuration not stated),/,/,/,/,3.4%,-15.3%
Cc1cccc(/C(N)=N/OC(=O)c2cccnc2)c1,?,-27.6%,?,3.98µM*,9.53µM*,/
O=C(COC(=O)C1CCC1)NC(=O)c1ccccc1,-3.7%,/,0.8%,0.6%,?,/
